High-throughput results deposited in PubChem BioAssay by National Center for Advancing Translational Sciences (NCATS).
Gal4-VP16 FLuc: inhibits Gal4-VP16 luciferase reporter, ROR gamma counter-screen. Drosophila S2 Gal4-VP16 UAS-luciferase, luminescence, 20 h. Potency, µM (top dose mostly 53.6 µM), for the others: at the highest dose activity, negative = inhibition, usual class: inhibitors. hit rate 3.5% among 310,000;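 also: Gal4-VP16 expression switched on by copper sulfate through the metallothionein promoter; nearly all actives have a fitted effect of over 50% in size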
TDP1 inh: inhibitors of human tyrosyl-DNA phosphodiesterase TDP1; Q9NUW8; recombinant TDP1, AlphaScreen DNA substrate cleavage; Potency, µM (top dose mostly 130 µM), for the others: at the highest dose activity change, negative = inhibition, most hits filed as inhibitors; hit rate 0.28% among 350,000; also: nearly all actives have a fitted effect of over 40% in size
Target sequence (Q9NUW8 whole entry, looked up): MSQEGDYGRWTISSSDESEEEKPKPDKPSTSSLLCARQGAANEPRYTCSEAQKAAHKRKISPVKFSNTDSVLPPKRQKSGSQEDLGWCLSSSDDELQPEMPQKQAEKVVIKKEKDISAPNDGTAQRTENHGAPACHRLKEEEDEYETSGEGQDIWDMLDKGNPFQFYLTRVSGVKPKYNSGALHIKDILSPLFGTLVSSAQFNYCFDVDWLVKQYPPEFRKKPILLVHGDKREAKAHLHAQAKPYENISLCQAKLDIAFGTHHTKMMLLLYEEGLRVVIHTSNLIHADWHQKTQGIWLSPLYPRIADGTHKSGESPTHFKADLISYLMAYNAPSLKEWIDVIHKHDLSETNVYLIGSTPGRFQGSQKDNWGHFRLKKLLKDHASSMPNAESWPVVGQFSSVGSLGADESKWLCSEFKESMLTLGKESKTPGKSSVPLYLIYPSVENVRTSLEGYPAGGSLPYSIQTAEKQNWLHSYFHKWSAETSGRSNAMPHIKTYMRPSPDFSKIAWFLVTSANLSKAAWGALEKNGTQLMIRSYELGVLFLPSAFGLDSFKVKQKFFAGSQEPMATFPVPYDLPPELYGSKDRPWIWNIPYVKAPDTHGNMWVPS
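Here, a 5' biotin and 3' phosphotyrosine-FITC DNA oligonucleotide reports Tdp1 activity: intact substrate bridges AlphaScreen beads, while cleavage leaves a 3' phosphate and drops signal. All incubations at room temperature.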
RORg inh: blocks mouse ROR gamma transcriptional activity. Drosophila S2 Gal4-RORgamma UAS-luciferase reporter, 20 h. Potency, µM (titrated, usually from 53.6 µM), for the others: at the top dose activity change, negative = inhibition, usual class: inhibitors. P51450. AID 2551. hit rate 5.4% among 310,000; also: nearly all actives have a fitted effect of over 60% in size
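Compounds are pin-transferred onto Drosophila Schneider cells expressing a copper-inducible Gal4–ROR gamma transactivation domain fusion. After 1 hr, copper sulfate is added to 700 uM final; luciferase is read 20 hr later.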
DT40 TDP1 CPT: DT40-hTDP1 cell growth loss with CPT; chicken DT40 Tdp1-/-;hTDP1 cells + 20 nM CPT, ATP luminescence, 48 h; Potency, µM (highest dose often 46.2 µM), for the others: top-dose activity change, negative = growth inhibition, usual class: inhibitors; hit rate 12% among 420,000; AID 686979; also: nearly all actives have a fitted effect of over 55% in size
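Cell growth measured by CellTiter-Glo luminescence after a minimum 48 h, 37 C compound exposure with 20 nM CPT in Tdp1-knockout DT40 cells stably expressing hTDP1, seeded 400/well; qHTS titration format.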
TDP1 cell noCPT: qHTS for Inhibitors of human tyrosyl-DNA phosphodiesterase 1 (TDP1): qHTS in cells in absence of CPT | DT40 Tdp1-/- hTDP1 cells, no CPT, ATP luminescence, 48 h | Potency, µM (titrated, usually from 46.2 µM), for inactives: at the top dose activity change, negative = growth inhibition, actives largely listed as inhibitors | hit rate 15% among 420,000; also: nearly all actives have a fitted effect of over 55% in size
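Readout: luminescence from CellTiter-Glo after 30 min in the dark at RT. Cells: DT40 Tdp1-/- with stable hTDP1, 400/well. Exposure: compounds alone, ≥48 hr, 37 °C.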
* = called active by the depositor; u = inconclusive; x = not tested or not shown; ! = repeats disagree; [ ] = remark or other dose. Shown are actives, neighbours in structure and some others; about 19% of the full set was active somewhere. Calls follow the shape of the dose curve; as a rule, active = well fitted curve in the direction sought with a large enough effect; inconclusive = small, poorly fitted or top-dose-only effect, or another doubt; inactive = no such curve, though single readings can be large; an effect the other way counts as inactive or inconclusive. % is scaled to controls: 0 for no effect and ±100 for the full control effect; potency is read from the fitted curve at half-maximal effect.

SMILES	Gal4-VP16 FLuc	TDP1 inh	RORg inh	DT40 TDP1 CPT	TDP1 cell noCPT
Cc1cc(C(=O)OCC(=O)Nc2cccc(S(=O)(=O)N(C)C)c2)c2ccccc2n1	-20%	-1%	23%	-21%	u
CCOc1cc(CNCCCN2CCOCC2)cc(Cl)c1OCC(=O)NC(C)(C)C	0%	x	9%	u	u
C=CCOc1c(CNc2cccc(C(=O)O)c2)cccc1OC	u	3%	10µM*	-6%	-21%
OC(CNCc1ccco1)COc1ccccc1 (configuration not stated)	-2%	3%	16%	1.2µM*	-41%
Cc1ccc(/C=C/c2onc(C)c2S(=O)(=O)N2CCC(C(=O)Nc3ccc(C)c(N(C)C)c3)CC2)cc1	x	8%	x	8.2µM*	9.2µM*
Cc1cccc(N2CCN(C(=O)CSCc3ccc(F)cc3)CC2)c1C	x	5%	x	u	u
NC(=S)NN=C(Cc1ccccc1)Cc1ccccc1	5µM*	5%	1.4µM*	5.8µM*	3.7µM*
CCOc1ccc(C(C)=O)cc1CSC(=N)N	-9%	0%	4%	u	21µM*
Cc1nc(-c2ccc(Cl)cc2)sc1CCNC(=O)Cc1ccc(F)cc1	x	2%	x	16µM*	15µM*
COc1cc2[nH]c(=S)nc(NCCCOC(C)C)c2cc1OC	u	4%	16µM*	-5%	-26%
O=C(c1ccc(Cl)c(S(=O)(=O)NCc2ccco2)c1)N1CCN(c2ccc(F)cc2)CC1	2%	6%	6%	16µM*	23µM*
O=C(CCCc1nc(-c2ccc(Cl)cc2)no1)Nc1cccnc1	11µM*	5%	16µM*	16µM*	15µM*
O=C1[C@H]2[C@@H](c3ccc(Cl)cc3)N3C(=O)N(c4cccc(F)c4)C(=O)[C@@]3(Cc3ccc(Cl)cc3)[C@H]2C(=O)N1C1CCCCC1	0%	x	8%	u	16µM*
CCC(CNC(=O)c1c(C)nn(-c2ccccc2)c1Cl)c1ccccc1 (configuration not stated)	8%	6%	15%	23µM*	21µM*
COc1ccc(Nc2nnc(SCC(=O)c3cc(C)n(CC4CCCO4)c3C)s2)cc1 (configuration not stated)	-5%	3%	-3%	18µM*	u
CC(C)(C)OC(=O)N1CCC(c2c(C(=O)Nc3ccc4c(c3)OCCO4)cnn2-c2ccc(F)cc2)CC1	x	1%	x	u	18µM*
Cc1cc(C)cc(Oc2nc(-c3ccccc3)cc(C)c2S(C)(=O)=O)c1	9%	6%	9%	u	u
Cc1cccc(N2CCN(S(=O)(=O)c3ccc4c(c3)n(C)c(=O)c(=O)n4C)CC2C)c1 (configuration not stated)	-8%	1%	0%	-28%	5%
CCOc1ccc(Nc2ncnc3ccc([N+](=O)[O-])cc23)cc1	-20%	9%	32%	u	6.5µM*
Cc1ccc(/C=C/C(=O)Nc2ccc3nc(N4CCC(C)CC4)cc(C)c3c2)cc1	x	0%	x	5.8µM*	3.7µM*
CCOC(=O)C1=C(O)/C(=C/c2ccc(OCC(=O)O)c(OCC)c2)SC1=Nc1ccc(C)cc1	-15%	5%	28%	-26%	-23%
O=C1/C(=C\c2cccnc2)CCc2ccccc21	u	3%	u	13µM*	18µM*
Cc1ccc(C)c(NC(=O)CSc2nc(=O)n(CCN3CCOCC3)c3c2CCC3)c1	x	0%	x	1%	0%
Cc1ccc(NC(=O)/C=C/c2ccco2)cc1F	x	-12%	x	7.3µM*	9.2µM*
CC1(C(=O)NS(=O)(=O)C2CC2)CCN(C(=O)c2cc(F)cc(F)c2)C1 (configuration not stated)	x	x	x	6%	8%
SMILES	Gal4-VP16 FLuc	TDP1 inh	RORg inh	DT40 TDP1 CPT	TDP1 cell noCPT
CC(C)(C)C(=O)N1CCN(c2ncnc3scc(-c4ccccc4)c23)CC1	28%	x	38%	u	u
Cc1cccc(C2c3[nH]c4ccccc4c3CCN2Cc2cccn2-c2ncccn2)c1 (configuration not stated)	u	5%	u	u	23µM*
COc1cccc(-c2nnc(-c3ccccc3NC(=O)c3ccc(F)cc3F)o2)c1	x	7%	x	-4%	-19%
CCOc1ccc(N=Nc2ccc(O)c3ncccc23)cc1	0.4µM*	x	0.28µM*	u	u
Cc1c(CCOC(=O)c2ccc(Cl)cc2Cl)sc[n+]1CC(=O)c1ccc(Br)cc1	x	3%	x	u	18µM*
COc1ccc(NC(=O)CN2CCN(Cc3ccccc3)CC2)cc1	-1%	x	-14%	7%	-1%
O=C(Nc1nc(-c2ccccc2)cs1)c1ccccc1F	x	2%	x	-12%	-12%
COc1cc(CNc2ccc3[nH]c(=O)[nH]c3c2)ccc1OCc1cccc(C)c1	-22%	x	-36%	u	u
COc1cc(C(=O)N2C[C@H]3CON(C)[C@H]3C[C@H]2c2ccc(N3CCCCC3)cc2)cc(OC)c1OC	x	x	x	6%	4%
CCOc1ccccc1N1CCN(CC(=O)Nc2ccnn2C2CCCC2)CC1	x	1%[56.1 µM]	x	13µM*	u
Cn1c(=O)n(C)c2cc(S(=O)(=O)NCCc3ccccc3)ccc21	-19%	4%	28%[10 µM]	23µM*	23µM*
N[C@@H](CSS(=O)(=O)O)C(=O)O	-1%	40µM*!	-7%	7%	1%
COc1ccc(Cn2c(C)nc3c(c2=O)c2nc4ccccc4nc2n3Cc2ccco2)cc1	x	x	x	15µM*	8.2µM*
O=C(Nc1ccc(Cl)c([N+](=O)[O-])c1)c1ccc(NCCCN2CCOCC2)c([N+](=O)[O-])c1	u	1%	5µM*	2.3µM*	2.3µM*
CCOC(=O)C1CCCN(C(=O)c2ccc3nc(-c4ccccc4)c(-c4ccccc4)nc3c2)C1 (configuration not stated)	-7%	5%	12%	u	21µM*
CC1CCC(C#N)(N(C)C(=O)CSc2nnc(C3CC3)n2C2CC2)CC1 (configuration not stated)	x	1%[56.1 µM]	x	9%	15%
O=C(Nc1nc(-c2ccc(F)cc2)cs1)c1cccc(N2C(=O)CCC2=O)c1	x	5%	x	u	u
CCCCCOc1ccc(C(=O)NCC2(c3ccccc3)CCOCC2)cc1	-7%	-4%	u	u	u
Cc1nn(C)c2c1NC(=O)CS2	x	x	x	9%	-7%
COc1ccc(N=C2SC(CC(=O)Nc3cccc(Cl)c3)C(=O)N2Cc2ccco2)cc1 (configuration not stated)	u	8%	20%	u	u
